Experimental data: PubChem BioAssay (NCI)
The panel holds about 79,000 compounds, 15% with a hit somewhere; the sample as a whole holds those more often. Rule as the data show it: active = growth inhibition above about 70%; inactive = the rest.

Experiments:
[1] = NCI Yeast Anticancer Drug Screen. Data for the rad50 strain (AID 155);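 also: 0% = growth of vehicle-only cultures of the same strain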; details: S. cerevisiae rad50 strain growth inhibition; at 50.0 µM; hits give high values
How it was run: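 DNA repair mutant yeast, compound exposure, growth read-out; inhibition is taken relative to vehicle.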

[2] = NCI Yeast Anticancer Drug Screen. Data for the mec2-1 strain (AID 157); details: S. cerevisiae mec2-1 strain, at 50.0 µM, hits give high values
How it was run: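 mec2-1 yeast strain, carrying an alteration in DNA damage repair or cell cycle control, was exposed to compounds; growth inhibition was measured relative to vehicle-treated controls.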

[3] = NCI Yeast Anticancer Drug Screen. Data for the sgs1 mgt1 strain (AID 161);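 also: 0% = growth of cultures given vehicle only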; details: S. cerevisiae sgs1 mgt1 strain, at 50.0 µM, hits give high values
How it was run: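 Growth of a repair-deficient yeast mutant was monitored after compound treatment and expressed as inhibition relative to vehicle-treated cultures.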

[4] = NCI Yeast Anticancer Drug Screen. Data for the cln2 rad14 strain (AID 165);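 also: 0% = growth equal to vehicle treated cultures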; details: S. cerevisiae cln2 rad14 strain, at 50.0 µM, hits give high values
How it was run: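 Yeast carrying cln2 and rad14 alterations (cell cycle control and DNA damage repair) were exposed to compounds. Growth inhibition was measured against vehicle-treated controls.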

[5] = NCI Yeast Anticancer Drug Screen. Data for the bub3 strain (AID 167); details: S. cerevisiae bub3 mutant strain, at 50.0 µM, hits give high values
How it was run: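 In this screen, a yeast mutant lacking normal mitotic checkpoint function is challenged with compound. Relative growth versus vehicle gives the inhibition value.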

[6] = NCI Yeast Anticancer Drug Screen. Data for the mlh1 rad18 strain (AID 175); details: S. cerevisiae mlh1 rad18 strain growth inhibition; at 50.0 µM; hits give high values
How it was run: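 Growth inhibition of the yeast strain was measured after compound exposure and expressed relative to vehicle-treated controls. The strain carries defined defects in DNA damage repair.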

Measured: growth inhibition

CN(C)S(=O)(=O)c1cccc2ccccc12
inactive: [1] 3.35% | [2] 7.85% | [3] -7.35% | [4] -6.9% | [5] 2.45% | [6] -8.65%

CC1(C)OC(C2SCCS2)C2OC(=O)C(O[Si](C)(C)C(C)(C)C)C2O1 (stereo not given)
inactive: [1] 18.2% | [2] 16.2% | [3] 2.75% | [4] 0.9% | [5] -2.6% | [6] -1.5%

C/C(=N\NC(=O)/C(C#N)=C\c1ccc(N(CCC#N)CCC#N)cc1)c1ccccc1
inactive: [1] 0.2% | [2] -14.2% | [3] -20.5% | [4] -6.9% | [5] -7.4% | [6] -1.95%

CNC(=O)c1ccccc1S(=O)Cc1ccc(Br)cc1 (stereo not given)
inactive: [1] -19.1% | [2] -30.2% | [3] -17.6% | [4] 8.35% | [5] 22.7% | [6] -0.95%

CC(CC(=O)O)(CC(=O)O)c1ccccc1
inactive: [1] 19.6% | [2] -35.5% | [3] -11.2% | [4] -7.3% | [5] -7.05% | [6] -35.1%

Nc1cccc2ccc(S(=O)(=O)O)cc12
inactive: [1] -3.05% | [2] -9% | [3] -24.4% | [4] -13.8% | [5] -9.9% | [6] 8.85%

ClCC1CCC(CCl)CC1 (stereo not given)
inactive: [1] -31.6% | [2] -18.4% | [3] -15.2% | [4] -5.95% | [5] -21.7% | [6] -16.1%

Nc1ccccc1NC1CCN(Cc2ccccc2)CC1
inactive: [1] 27.2% | [2] -3.35% | [3] 25.8% | [4] 33.5% | [5] 22.9% | [6] 19.1%

Cc1ccc(S(=O)(=O)n2cncc2CO)cc1
inactive: [1] -33.7% | [2] -26.8% | [3] -15.1% | [4] 7.55% | [5] 4.05% | [6] -10.7%

CC(=O)NC(C)Cc1ccc(C(=O)O)cc1 (stereo not given)
inactive: [1] 13.9% | [2] -6.25% | [3] -8.5% | [4] -36.4% | [5] -4.5% | [6] 12.6%

C=C1C(O)CC2C(O)C3(C)CCC(C)(C)C3C12O (stereo not given)
inactive: [1] 3.55% | [2] 1.2% | [3] 12.2% | [4] 15.3% | [5] -0.25% | [6] 11.7%

COC(=O)c1cccc(O)c1O
inactive: [1] 12.9% | [2] -0.3% | [3] -1.5% | [4] -41.4% | [5] 18% | [6] -0.65%

CC(C)=NNC(=O)c1ccccc1CC(O)(c1ccccc1)c1ccccc1
inactive: [1] 22.1% | [2] 5.25% | [3] 10.2% | [4] -35.6% | [5] -24.4% | [6] 15.2%

COc1ccc(/C=N/n2cnc3c(c2=O)S/C(=C2/SC(=S)N(c4ccc(C)cc4)C2=O)N3c2ccccc2)cc1
inactive: [1] -29.5% | [2] -57.2% | [3] -12.8% | [4] -75% | [5] -25.9% | [6] -11.9%

CCC/C=C(\CC)COC(=O)Nc1ccccc1
inactive: [1] -1.15% | [2] -19.6% | [3] -9.55% | [4] -47.9% | [5] -31.1% | [6] -1.75%

COc1cccc(CCNC(=O)Cc2ccccc2CCO)c1
inactive: [1] -5.8% | [2] -7.8% | [3] -46.8% | [4] 9.35% | [5] -37.9% | [6] -53.8%

CCOC(=O)C(C)(NC(=O)c1ccc(NCc2ccc3nc(NC(=O)c4ccccc4)nc(NC(=O)c4ccccc4)c3c2)cc1)C(=O)OCC
inactive: [1] -4.1% | [2] -24% | [3] 7.5% | [4] -24.1% | [5] -16.5% | [6] -8.45%

Cc1ccc2oc(=O)c(C(=O)Nc3nc(C45CC6CC(CC(C6)C4)C5)cs3)cc2c1
inactive: [1] -23.1% | [2] -22.9% | [3] -23.6% | [4] 13% | [5] -30.5% | [6] -26.2%

CC1Oc2c(c(=O)oc3ccccc23)[C@@]1(C)CC1C[C@H](C)C(=O)O1 (stereo not given in full)
inactive: [1] 31.6% | [2] 25.9% | [3] 35.2% | [4] 11.5% | [5] 11.4% | [6] 39.1%

OCC1CSCC1CO (stereo not given)
inactive: [1] 8.6% | [2] 12.8% | [3] -4.7% | [4] 15.3% | [5] 11.7% | [6] 3.5%
